From PubChem BioAssay (NCI) come the findings set out here.

Common to all, as to test: NCI-60 one-dose screen, 48 h (100 = growth as untreated, 0 = no growth, -100 = all killed)
The subject of one assay is SR leukemia. Conditions: 10 µM unless noted.
The subject of another assay is RPMI-8226 leukemia. Conditions: 10 µM unless noted.
The next assay has as its system OVCAR-5 ovarian. Conditions: 10 µM unless noted.
Another assay relates to OVCAR-4 ovarian. Conditions: 10 µM unless noted.
Another assay has as its system SK-OV-3 ovarian. To be noted: 10 µM unless noted.
The test system of another assay is IGROV1 ovarian. Conditions: 10 µM unless noted.
In another assay the test system is OVCAR-3 ovarian. Conditions: 10 µM unless noted.
The next assay deals with HS 578T breast. Conditions: 10 µM unless noted.
For the next assay, the system named is NCI/ADR-RES ovarian. Conditions: 10 µM unless noted.
For the next assay, the system named is T-47D breast. To be noted: 10 µM unless noted.
The test system of the next assay is BT-549 breast. Conditions: 10 µM unless noted.
The next assay concerns MDA-MB-435 melanoma. To be noted: 10 µM unless noted.
Another assay has as its system SW-620 colon. Conditions: 10 µM unless noted.
The test system of another assay is MCF7 breast. Conditions: 10 µM.
The next assay concerns HCT-116 colon. Conditions: 10 µM unless noted.
A further assay relates to HCC-2998 colon. To be noted: 10 µM unless noted.
A further assay has as its system KM12 colon. Conditions: 10 µM unless noted.
A further assay deals with OVCAR-8 ovarian. Conditions: 10 µM unless noted.

Where “and” joins values, the source holds several entries; their conditions need not be identical. Identical values can stand only once. Compounds without any hit were thinned out: in the full panel of roughly 83,000, 20% have a hit.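 Step 1: grow cells in 96-well plates. Step 2: add test compound at a single concentration. Step 3: incubate 48 h. Step 4: record percent growth.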 Calls of active or inactive are those of the source. How the source made its calls: active means growth percent below 10; inactive means the rest.

With `CCN1/C(=C\c2cc[n+](CC)c3ccccc23)C=Cc2ccccc21`, the growth in the assay with SR leukemia was 15.7% (inactive); in the assay on RPMI-8226 leukemia it was 12.6% (inactive); in the assay with OVCAR-5 ovarian it was 11.7% (inactive); in the assay with OVCAR-4 ovarian, 12.9% (inactive); with SK-OV-3 ovarian, 3.69% (active); in the assay on IGROV1 ovarian it was 29.8% (inactive). The growth was 11.8% (inactive) with OVCAR-3 ovarian; 37.4% (inactive) in the assay on HS 578T breast; 86.9% (inactive) in the assay with NCI/ADR-RES ovarian; 2.9% (active) in the assay on T-47D breast; 10.8% (inactive) with BT-549 breast; -30.7% (active) in the assay with MDA-MB-435 melanoma. Moreover, the growth in the assay with SW-620 colon was 8.76% (active); with MCF7 breast, 8.12% (active); in the assay on HCT-116 colon, 11.9% (inactive); with HCC-2998 colon, 23% (inactive); with KM12 colon it was 1.57% (active).

Turning to `CC(=O)ON=C1C=CC(=C(C#N)c2ccccc2)C=C1`, the growth is 17.4% (inactive) in the assay on SR leukemia; 18.7% (inactive) with RPMI-8226 leukemia; 123% (inactive) in the assay with OVCAR-5 ovarian; 60.6% (inactive) in the assay with OVCAR-4 ovarian; 55.7% (inactive) in the assay on SK-OV-3 ovarian; 2.9% (active) in the assay on IGROV1 ovarian. In addition, the growth was -30.6% (active) in the assay with OVCAR-3 ovarian; 15.5% (inactive) with HS 578T breast; -10.8% (active) in the assay with NCI/ADR-RES ovarian; 42.3% (inactive) in the assay on T-47D breast; 50.7% (inactive) with BT-549 breast; -2.19% (active) with MDA-MB-435 melanoma. For the same compound, the growth is 6.41% (active) in the assay on SW-620 colon; 15.5% (inactive) in the assay on MCF7 breast; -13.1% (active) with HCT-116 colon; 88.3% (inactive) in the assay on HCC-2998 colon; -48.2% (active) in the assay with KM12 colon.

For the compound `Oc1c(Br)c(Br)c(O)c(Br)c1Br`, the growth was 63.2% (inactive) with SR leukemia; 104% (inactive) in the assay on RPMI-8226 leukemia; 129% (inactive) in the assay with OVCAR-5 ovarian; 68.7% (inactive) in the assay with OVCAR-4 ovarian; 156% (inactive) with SK-OV-3 ovarian; 115% (inactive) with IGROV1 ovarian. Moreover, the growth in the assay with OVCAR-3 ovarian is 5.11% (active); with HS 578T breast, 144% (inactive); in the assay on NCI/ADR-RES ovarian, 102% (inactive); in the assay on T-47D breast, 25.2% (inactive); in the assay with BT-549 breast, 95.3% (inactive); in the assay with MDA-MB-435 melanoma, 106% (inactive). Also, the growth was 8.91% (active) with SW-620 colon, 67% (inactive) in the assay on MCF7 breast, 96.2% (inactive) with HCT-116 colon and 110% (inactive) in the assay on KM12 colon.

Regarding `O=C(/C=C\c1cc(Br)ccc1O)/C=C/c1cc(Br)ccc1O`, the growth with SR leukemia was 1.17% (active); in the assay with RPMI-8226 leukemia, 0.234% (active); with OVCAR-8 ovarian it was 3.86% (active); with OVCAR-5 ovarian it was -22.2% (active); in the assay on OVCAR-4 ovarian, 15.2% (inactive); with SK-OV-3 ovarian, 18.9% (inactive). Also, the growth is -16.9% (active) with IGROV1 ovarian; -81.5% (active) with OVCAR-3 ovarian; 6.69% (active) with T-47D breast; -12.3% (active) in the assay on BT-549 breast; -47.9% (active) in the assay with MDA-MB-435 melanoma; -43.4% (active) in the assay with SW-620 colon. Besides, the growth in the assay with MCF7 breast was 6.18% (active); in the assay on HCT-116 colon, -97.8% (active); in the assay on HCC-2998 colon, -74.4% (active); with KM12 colon, -71.5% (active).

Take `CC1OC2CC(=O)OC2C2=C1C(=O)c1c(O)cccc1C2=O` (stereo not drawn): the growth with SR leukemia is -30% (active); in the assay with RPMI-8226 leukemia, -9.64% (active); in the assay with OVCAR-8 ovarian, -14.7% (active); in the assay on OVCAR-5 ovarian it was -75.2% (active); in the assay with OVCAR-4 ovarian, -98.5% (active); with SK-OV-3 ovarian it was 21% (inactive). The growth in the assay on OVCAR-3 ovarian is -97.9% (active); in the assay on HS 578T breast it was 5.97% (active); in the assay with NCI/ADR-RES ovarian, -6.77% (active); in the assay with T-47D breast, -30.1% (active); in the assay with BT-549 breast, -98.5% (active); in the assay on MDA-MB-435 melanoma it was -68% (active). Besides, the growth was -76.4% (active) in the assay with SW-620 colon; -45.2% (active) in the assay with MCF7 breast; -97.8% (active) with HCT-116 colon; -97.4% (active) in the assay with HCC-2998 colon; 24.7% (inactive) in the assay with KM12 colon.

Take `O=Nc1ccccc1N=O`: the growth with SR leukemia was 63.8% (inactive); with RPMI-8226 leukemia it was 86.7% (inactive); with OVCAR-5 ovarian it was 105% (inactive); in the assay with OVCAR-4 ovarian it was 88.9% (inactive); with SK-OV-3 ovarian, 116% (inactive); with IGROV1 ovarian, 91.1% (inactive). Also, the growth is 118% (inactive) in the assay on OVCAR-3 ovarian; 84.2% (inactive) in the assay with HS 578T breast; 81.2% (inactive) in the assay with NCI/ADR-RES ovarian; 94.3% (inactive) in the assay with T-47D breast; 92.7% (inactive) with BT-549 breast; 87.3% (inactive) in the assay on MDA-MB-435 melanoma. For the same compound, the growth in the assay on SW-620 colon was 77.5% (inactive); in the assay with MCF7 breast, 65.1% (inactive); with HCT-116 colon it was 92.8% (inactive); with HCC-2998 colon it was 93.9% (inactive); with KM12 colon it was 91.3% (inactive).

Take `Oc1c(Cl)c2ccccc2c2ccccc12`: the growth in the assay with SR leukemia was 99.2% (inactive); in the assay with RPMI-8226 leukemia, 102% (inactive); in the assay with OVCAR-8 ovarian, 98.4% (inactive); in the assay on OVCAR-5 ovarian, 129% (inactive); in the assay on OVCAR-4 ovarian, 98.1% (inactive); with SK-OV-3 ovarian it was 111% (inactive). Moreover, the growth is 117% (inactive) with IGROV1 ovarian; 107% (inactive) in the assay with OVCAR-3 ovarian; 122% (inactive) in the assay with T-47D breast; 95.8% (inactive) with BT-549 breast; -72% (active) with MDA-MB-435 melanoma; 111% (inactive) in the assay with SW-620 colon. The growth is 98.8% (inactive) with MCF7 breast, 101% (inactive) with HCT-116 colon and 107% (inactive) in the assay with KM12 colon.

As to `N#CSCc1ccc(CSC#N)c(Cl)c1`, the growth was 6.77% (active) with SR leukemia; 41.9% (inactive) in the assay on RPMI-8226 leukemia; 95.6% (inactive) in the assay on OVCAR-8 ovarian; 96.7% (inactive) in the assay on OVCAR-5 ovarian; 85.2% (inactive) in the assay on OVCAR-4 ovarian; 115% (inactive) in the assay with SK-OV-3 ovarian. Besides, the growth in the assay with IGROV1 ovarian is 91.2% (inactive); in the assay with OVCAR-3 ovarian, 77.9% (inactive); with NCI/ADR-RES ovarian it was 77.9% (inactive); in the assay with T-47D breast, 68.4% (inactive); with BT-549 breast, 56.5% (inactive); in the assay on MDA-MB-435 melanoma it was 40.6% (inactive). Further, the growth in the assay with SW-620 colon is 25.4% (inactive); in the assay with MCF7 breast it was 22.7% (inactive); in the assay on HCT-116 colon it was 43.6% (inactive); in the assay on KM12 colon it was 69.3% (inactive).

As to `Nc1nc(N)c2nc(CNc3ccc(C(=O)NC(CCC(=O)O)C(=O)O)cc3)cnc2n1` (stereo not drawn), the growth in the assay on SR leukemia is 15.1% (inactive) and 40.2% (inactive); in the assay with RPMI-8226 leukemia it was 60.7% (inactive) and 55% (inactive); with OVCAR-5 ovarian, 31.9% (inactive); in the assay on OVCAR-4 ovarian it was 58.8% (inactive) and 49.1% (inactive); in the assay on SK-OV-3 ovarian, 53.9% (inactive) and 44.2% (inactive); in the assay with IGROV1 ovarian, 36.9% (inactive) and 34.9% (inactive). In addition, the growth was 37.6% (inactive) and 39.8% (inactive) with OVCAR-3 ovarian; 90.5% (inactive) with HS 578T breast; 25.8% (inactive) and 20.3% (inactive) in the assay with NCI/ADR-RES ovarian; 58% (inactive) and 55.5% (inactive) in the assay with T-47D breast; 45.3% (inactive) and 45.4% (inactive) in the assay with BT-549 breast; 35.8% (inactive) and 24.4% (inactive) in the assay with MDA-MB-435 melanoma. Also, the growth is 27.6% (inactive) and 55.3% (inactive) with SW-620 colon; 18% (inactive) and 16.3% (inactive) in the assay on MCF7 breast; 21.2% (inactive) and 10.3% (inactive) in the assay with HCT-116 colon; 16.6% (inactive) and 3.42% (active) in the assay with HCC-2998 colon; 38.7% (inactive) and 30.8% (inactive) with KM12 colon.
